From PubChem BioAssay (EPA / NIEHS)
Records with an inconclusive call do not appear. The source made the active and inactive calls. Rule for the calls, unless noted: active = hit-call score of the fitted dose curve at least 0.9, where 1 is the maximum; inactive = score below 0.9.

Key:
[1] = target: Paired box protein Pax-6 (Homo sapiens) (UniProt P26367); experiment: ATG_Pax6_CIS: Attagene CIS-FACTORIAL HepG2 Assay for human Paired Box 6 (PAX6) (AID 2282956); settings: HepG2 CIS-FACTORIAL PAX6 reporter transcription, RNA readout; actives raise or lower the signal
How it was run: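 HepG2 cells transiently transfected with cis-promoter-driven multiplexed reporter units sensing endogenous transcription factor activity; 24 h chemical exposure. Reporter mRNA quantified by RT-PCR, 6-FAM labelling, HpaI digestion and capillary electrophoresis; bidirectional fit versus DMSO baseline.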

[2] = ATG_PXRE_CIS: Attagene CIS-FACTORIAL HepG2 Assay for human Pregnane X Receptor Element (PXRE) (AID 2282957); settings: HepG2 Attagene CIS-FACTORIAL PXRE reporter, mRNA; actives raise or lower the signal
How it was run: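 Transiently transfected HepG2 cells were dosed and incubated for 24 h. RNA was then isolated, DNase-treated, reverse-transcribed and reporter sequences amplified. Labeled, HpaI-digested fragments were quantified by capillary electrophoresis against DMSO.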

[3] = ATG_RORE_CIS: Attagene CIS-FACTORIAL HepG2 Assay for human RAR-related Orphan Receptor Element (RORE) (AID 2282959); settings: HepG2 Attagene cis-factorial RORE reporter, mRNA; actives raise or lower the signal
How it was run: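 Transiently transfected HepG2 reporter cells were treated 24 h. Reporter transcripts were detected by RT-PCR and capillary electrophoresis, with bidirectional fitting against DMSO.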

[4] = ATG_Sox_CIS: Attagene CIS-FACTORIAL HepG2 Assay for human SRY-box transcription factor (SOX) (AID 2282960); settings: HepG2 Attagene cis-factorial SOX reporter, mRNA; actives raise or lower the signal
How it was run: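 Gain- or loss-of-signal endpoint, fitted bidirectionally with DMSO as negative control. Based on reporter mRNA from transfected HepG2 cells harvested 24 h post-treatment and quantified via RT-PCR and capillary electrophoresis.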

[5] = target: Transcription factor Sp1 (Homo sapiens) (UniProt P08047); experiment: ATG_Sp1_CIS: Attagene CIS-FACTORIAL HepG2 Assay for human Specificity Protein 1 (Sp1) (AID 2282961); settings: HepG2 Sp1 cis-reporter transcription, actives raise or lower the signal
How it was run: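 Endpoint reflects endogenous Sp1 transcriptional activity, not an exogenous fusion protein: HepG2 cells with transfected cis-regulated reporters, 24 h dosing, RT-PCR/capillary electrophoresis mRNA read-out, DMSO-normalised bidirectional fit.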

[6] = ATG_SREBP_CIS: Attagene CIS-FACTORIAL HepG2 Assay for human Sterol Regulatory Element Binding (SREBP) (AID 2282962); settings: HepG2 Attagene cis-factorial SREBP reporter, mRNA; actives raise or lower the signal
How it was run: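 HepG2 cells transiently transfected with multiplexed cis-promoter reporter units sensing endogenous transcription factors; reporter mRNA measured 24 h after dosing by RT-PCR, 6-FAM labeling, HpaI digestion and capillary electrophoresis. Bidirectional fit versus DMSO.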

[7] = target: Signal transducer and activator of transcription 3 (Homo sapiens) (UniProt P40763); experiment: ATG_STAT3_CIS: Attagene CIS-FACTORIAL HepG2 Assay for human Signal Transducer and Activator of Transcription 3 (STAT3) (AID 2282963); settings: HepG2, Attagene cis-factorial STAT3 reporter transcription; actives raise or lower the signal
How it was run: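 After a 24 h compound incubation, total RNA from MRTU-transfected HepG2 cells was converted to cDNA and reporter sequences PCR-amplified, labelled and profiled by capillary electrophoresis. Gain and loss of signal were referenced to DMSO.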

[8] = ATG_TA_CIS: Attagene CIS-FACTORIAL HepG2 Assay for human TA Basal Promoter (AID 2282964); settings: HepG2 Attagene CIS-factorial TA basal promoter reporter; actives raise or lower the signal
How it was run: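 HepG2 cells transiently transfected with multiple reporter units under cis promoter elements, reporting endogenous transcription factor activity; this endpoint tracks the TA basal promoter as background control. Reporter mRNA after 24 h dosing measured by RT-PCR/capillary electrophoresis; bidirectional fits versus DMSO.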

[9] = ATG_TCF_b_cat_CIS: Attagene CIS-FACTORIAL HepG2 Assay for human T-Cell-Factor with beta-catenin (TCF/b-cat) (AID 2282965); settings: HepG2 TCF/beta-catenin cis-reporter transcription, actives raise or lower the signal
How it was run: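 Endogenous transcription factor activity is captured through cis-promoter reporter constructs transiently introduced into human HepG2 liver cells. Induced reporter mRNA is measured after 24 h and fitted bidirectionally relative to DMSO.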

[10] = ATG_TAL_CIS: Attagene CIS-FACTORIAL HepG2 Assay for human TAL Basal Promoter (AID 2282966); settings: HepG2 Attagene cis-factorial TAL promoter reporter; actives raise or lower the signal;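 note: background control endpoint measuring basal TAL promoter reporter mRNA not a specific factor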
How it was run: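 Readout: reporter mRNA, fluorescence by CE. System: HepG2, transient multi-reporter transfection, endogenous TF activity. Exposure: 24 h. Analysis: bidirectional, DMSO-normalized; background control.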

[11] = ATG_TGFb_CIS: Attagene CIS-FACTORIAL HepG2 Assay for human Transforming Growth Factor (TGF) (AID 2282967); settings: HepG2 Attagene CIS TGFb reporter, mRNA transcription; actives raise or lower the signal
How it was run: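 HepG2 cells transiently transfected with cis-promoter-driven multiple reporter units measure endogenous TF activity; reporter mRNA quantified at 24 h by RT-PCR, FAM labeling, HpaI digestion and capillary electrophoresis. Bidirectional fit vs DMSO.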

[12] = ATG_VDRE_CIS: Attagene CIS-FACTORIAL HepG2 Assay for human Vitamin D Receptor Element (VDRE) (AID 2282968); settings: HepG2 VDRE cis-reporter transcription, actives raise or lower the signal
How it was run: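 In transiently transfected HepG2 liver cells, gain or loss of reporter mRNA after 24 h exposure is scored relative to DMSO, using fluorescence detection by capillary electrophoresis of RT-PCR products.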

[13] = target: X-box-binding protein 1 (Homo sapiens) (UniProt P17861); experiment: ATG_Xbp1_CIS: Attagene CIS-FACTORIAL HepG2 Assay for human X-box Binding Protein 1 (XBP1) (AID 2282972); settings: HepG2 XBP1 cis-element reporter, Attagene multiplex; actives raise or lower the signal
How it was run: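 HepG2 cells transiently transfected with multiple cis-element reporter units report endogenous TF activity; 24 h exposure, then reporter mRNA measured by RT-PCR, 6-FAM labelling, HpaI digestion and capillary electrophoresis. Bidirectional fitting versus DMSO.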

[14] = ATG_M_19_TRANS: Attagene TRANS-FACTORIAL HepG2 Assay for M19 Transcription Factor (Internal Marker) (AID 2282974; active = hit-call score of the fitted dose curve at least 0.9, where 1 is the maximum); settings: HepG2 Attagene TRANS-FACTORIAL M19 internal marker reporter
How it was run: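 Using RT-PCR and capillary electrophoresis, reporter mRNA from transiently transfected human HepG2 cells was quantified following 24 h exposure; activity was fitted in the positive direction against DMSO.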

[15] = target: Estrogen receptor (Homo sapiens) (UniProt P03372); experiment: ATG_ERa_TRANS: Attagene TRANS-FACTORIAL HepG2 Assay for human Estrogen Receptor alpha (ERa) (AID 2282970; active = hit-call score of the fitted dose curve at least 0.9, where 1 is the maximum); settings: HepG2 Attagene TRANS ERa GAL4 reporter, mRNA
How it was run: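 Transactivation via ERa-Gal4 chimera in HepG2; 24 hour incubation; reporter mRNA detected by fluorescence RT-PCR and capillary electrophoresis.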

[16] = ATG_GAL4_TRANS: Attagene TRANS-FACTORIAL HepG2 Assay for GAL4 (Internal Marker) (AID 2282976; active = hit-call score of the fitted dose curve at least 0.9, where 1 is the maximum); settings: HepG2 Attagene TRANS GAL4 internal marker reporter
How it was run: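 Fluorescence from capillary electrophoresis of labelled RT-PCR products quantifies reporter mRNA induction after 24 h dosing of HepG2 cells carrying transfected GAL4-UAS reporter transcription units. Vehicle DMSO serves as baseline.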

[17] = target: Steroid hormone receptor ERR1 (Homo sapiens) (UniProt P11474); experiment: ATG_ERRa_TRANS: Attagene TRANS-FACTORIAL HepG2 Assay for human Estrogen-Related Receptor alpha (ERRa) (AID 2282971; active = hit-call score of the fitted dose curve at least 0.9, where 1 is the maximum); settings: HepG2 Attagene TRANS reporter, ERRa transactivation
How it was run: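 HepG2 cells were transiently transfected with multiple GAL4-UAS reporter units, then dosed with compound for 24 h. Total RNA was reverse-transcribed, reporter cDNA PCR-amplified and fluorescently labelled, and fragments resolved by capillary electrophoresis; induction was compared with DMSO.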

[18] = target: Estrogen-related receptor gamma (Homo sapiens) (UniProt P62508); experiment: ATG_ERRg_TRANS: Attagene TRANS-FACTORIAL HepG2 Assay for human Estrogen-Related Receptor gamma (ERRg) (AID 2282977; active = hit-call score of the fitted dose curve at least 0.9, where 1 is the maximum;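 note: hits increase reporter signal over DMSO so potencies reflect activators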); settings: HepG2 Attagene TRANS reporter, ERRg transactivation
How it was run: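 HepG2 cells transiently transfected with multiplexed GAL4-UAS reporter units and chimeric NR-Gal4 constructs were exposed to test chemicals for 24 h. Reporter mRNA was measured by RT-PCR, 6-FAM primer extension, HpaI digestion and capillary electrophoresis; gain-of-signal versus DMSO.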

[19] = target: Nuclear receptor subfamily 1 group I member 3 (Homo sapiens) (UniProt Q14994); experiment: ATG_CAR_TRANS: Attagene TRANS-FACTORIAL HepG2 Assay for human Constitutive Androstane Receptor (CAR) (AID 2282969; active = hit-call score of the fitted dose curve at least 0.9, where 1 is the maximum;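 note: activators raise reporter mRNA above DMSO so AC50 marks induction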); settings: HepG2 Attagene TRANS-FACTORIAL CAR reporter
How it was run: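 Readout is reporter mRNA induction, quantified by fluorescent primer extension and capillary electrophoresis after RT-PCR. Cells were HepG2 transiently carrying chimeric NR-Gal4 constructs with GAL4-UAS reporters, treated for 24 h; activity scored upward from DMSO.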

Measured: AC50

Chain of X-box-binding protein 1 (Homo sapiens) (P17861 whole entry, looked up): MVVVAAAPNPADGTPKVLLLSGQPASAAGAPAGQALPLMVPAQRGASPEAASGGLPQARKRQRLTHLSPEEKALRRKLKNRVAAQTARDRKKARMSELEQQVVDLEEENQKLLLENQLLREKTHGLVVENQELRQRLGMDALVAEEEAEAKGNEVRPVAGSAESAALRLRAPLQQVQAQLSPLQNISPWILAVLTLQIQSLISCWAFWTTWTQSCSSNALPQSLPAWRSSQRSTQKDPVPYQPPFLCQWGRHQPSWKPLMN
Chain of Signal transducer and activator of transcription 3 (Homo sapiens) (P40763 whole entry, looked up): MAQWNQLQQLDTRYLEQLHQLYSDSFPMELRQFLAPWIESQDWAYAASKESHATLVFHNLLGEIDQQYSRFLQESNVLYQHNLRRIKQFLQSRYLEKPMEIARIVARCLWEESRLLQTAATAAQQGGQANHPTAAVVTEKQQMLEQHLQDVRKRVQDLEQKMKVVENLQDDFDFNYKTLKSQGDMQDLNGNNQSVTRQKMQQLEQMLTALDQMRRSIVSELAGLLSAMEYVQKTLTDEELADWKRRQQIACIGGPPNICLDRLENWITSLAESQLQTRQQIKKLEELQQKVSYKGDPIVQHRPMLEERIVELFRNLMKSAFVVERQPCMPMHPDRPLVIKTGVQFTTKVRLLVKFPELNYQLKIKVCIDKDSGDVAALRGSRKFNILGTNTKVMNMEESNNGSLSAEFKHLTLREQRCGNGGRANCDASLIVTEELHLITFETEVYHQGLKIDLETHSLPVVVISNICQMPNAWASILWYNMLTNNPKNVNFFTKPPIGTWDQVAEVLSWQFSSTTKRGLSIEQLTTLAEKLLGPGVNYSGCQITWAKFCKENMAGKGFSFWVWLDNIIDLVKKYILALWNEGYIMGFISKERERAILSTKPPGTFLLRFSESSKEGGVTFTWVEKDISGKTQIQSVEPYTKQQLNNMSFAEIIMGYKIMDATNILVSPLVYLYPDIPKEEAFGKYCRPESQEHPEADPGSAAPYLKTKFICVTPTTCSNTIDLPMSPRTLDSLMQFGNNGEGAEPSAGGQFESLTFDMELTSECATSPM
Chain of Transcription factor Sp1 (Homo sapiens) (P08047 whole entry, looked up, the tested form may be a part): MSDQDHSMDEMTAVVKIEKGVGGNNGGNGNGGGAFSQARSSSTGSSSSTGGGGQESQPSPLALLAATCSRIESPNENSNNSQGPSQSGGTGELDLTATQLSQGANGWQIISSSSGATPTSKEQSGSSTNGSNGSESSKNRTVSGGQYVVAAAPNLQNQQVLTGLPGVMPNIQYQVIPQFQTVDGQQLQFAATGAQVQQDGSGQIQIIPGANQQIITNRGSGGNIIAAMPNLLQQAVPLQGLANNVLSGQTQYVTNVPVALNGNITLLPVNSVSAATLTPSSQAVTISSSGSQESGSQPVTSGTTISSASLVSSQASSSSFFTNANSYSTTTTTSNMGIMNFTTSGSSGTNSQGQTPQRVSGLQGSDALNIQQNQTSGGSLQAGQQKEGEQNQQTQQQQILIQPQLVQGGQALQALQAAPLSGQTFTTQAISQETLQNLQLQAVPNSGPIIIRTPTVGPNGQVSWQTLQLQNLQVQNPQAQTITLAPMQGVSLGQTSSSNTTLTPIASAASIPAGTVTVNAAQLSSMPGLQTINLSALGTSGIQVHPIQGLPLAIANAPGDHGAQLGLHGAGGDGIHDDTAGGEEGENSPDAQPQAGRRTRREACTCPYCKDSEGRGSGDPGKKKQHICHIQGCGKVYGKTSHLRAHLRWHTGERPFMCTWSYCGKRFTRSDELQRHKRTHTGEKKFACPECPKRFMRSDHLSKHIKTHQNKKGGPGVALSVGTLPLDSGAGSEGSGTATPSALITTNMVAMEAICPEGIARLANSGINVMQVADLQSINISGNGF
Chain of Paired box protein Pax-6 (Homo sapiens) (P26367 whole entry, looked up): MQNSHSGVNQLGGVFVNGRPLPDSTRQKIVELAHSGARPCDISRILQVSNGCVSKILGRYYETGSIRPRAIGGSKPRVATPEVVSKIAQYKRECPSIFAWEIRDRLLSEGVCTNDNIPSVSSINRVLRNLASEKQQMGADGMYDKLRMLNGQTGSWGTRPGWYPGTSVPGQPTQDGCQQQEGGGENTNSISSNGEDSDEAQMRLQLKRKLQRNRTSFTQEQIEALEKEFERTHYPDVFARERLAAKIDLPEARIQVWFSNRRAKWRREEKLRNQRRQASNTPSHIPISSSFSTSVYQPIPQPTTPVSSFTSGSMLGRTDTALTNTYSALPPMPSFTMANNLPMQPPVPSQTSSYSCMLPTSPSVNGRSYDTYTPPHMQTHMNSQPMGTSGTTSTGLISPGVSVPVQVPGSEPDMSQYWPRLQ
Chain of Estrogen receptor (Homo sapiens) (P03372 whole entry, looked up, the tested form may be a part): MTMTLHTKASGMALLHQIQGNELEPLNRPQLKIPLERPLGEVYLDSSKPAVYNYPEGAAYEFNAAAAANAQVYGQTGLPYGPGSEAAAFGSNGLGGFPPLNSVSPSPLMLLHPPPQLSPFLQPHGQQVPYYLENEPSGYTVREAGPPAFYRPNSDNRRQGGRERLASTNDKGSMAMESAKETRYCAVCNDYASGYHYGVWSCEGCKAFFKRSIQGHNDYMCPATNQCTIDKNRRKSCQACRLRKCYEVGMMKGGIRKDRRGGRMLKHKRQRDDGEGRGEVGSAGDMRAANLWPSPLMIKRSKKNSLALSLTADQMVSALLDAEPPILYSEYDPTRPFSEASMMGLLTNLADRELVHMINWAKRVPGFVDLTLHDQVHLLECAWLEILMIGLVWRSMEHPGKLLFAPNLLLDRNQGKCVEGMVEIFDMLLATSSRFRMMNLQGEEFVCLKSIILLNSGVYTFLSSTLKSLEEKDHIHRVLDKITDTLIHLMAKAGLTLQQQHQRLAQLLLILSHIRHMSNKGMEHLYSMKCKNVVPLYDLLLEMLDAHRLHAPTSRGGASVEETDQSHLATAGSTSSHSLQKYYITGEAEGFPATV
Chain of Estrogen-related receptor gamma (Homo sapiens) (P62508 whole entry, looked up, the tested form may be a part): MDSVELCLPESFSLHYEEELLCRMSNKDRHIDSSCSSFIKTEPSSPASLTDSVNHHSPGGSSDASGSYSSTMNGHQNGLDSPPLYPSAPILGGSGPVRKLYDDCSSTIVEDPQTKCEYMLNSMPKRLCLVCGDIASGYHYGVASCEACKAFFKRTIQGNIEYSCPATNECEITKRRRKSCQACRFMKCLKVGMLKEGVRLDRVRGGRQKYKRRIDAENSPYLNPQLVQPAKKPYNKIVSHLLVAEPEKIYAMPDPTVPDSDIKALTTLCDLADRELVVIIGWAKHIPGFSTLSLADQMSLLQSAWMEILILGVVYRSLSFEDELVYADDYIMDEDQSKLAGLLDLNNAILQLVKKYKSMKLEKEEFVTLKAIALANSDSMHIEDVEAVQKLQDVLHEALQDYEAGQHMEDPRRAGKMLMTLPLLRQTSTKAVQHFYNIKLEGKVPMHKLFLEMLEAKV
Chain of Nuclear receptor subfamily 1 group I member 3 (Homo sapiens) (Q14994 whole entry, looked up, the tested form may be a part): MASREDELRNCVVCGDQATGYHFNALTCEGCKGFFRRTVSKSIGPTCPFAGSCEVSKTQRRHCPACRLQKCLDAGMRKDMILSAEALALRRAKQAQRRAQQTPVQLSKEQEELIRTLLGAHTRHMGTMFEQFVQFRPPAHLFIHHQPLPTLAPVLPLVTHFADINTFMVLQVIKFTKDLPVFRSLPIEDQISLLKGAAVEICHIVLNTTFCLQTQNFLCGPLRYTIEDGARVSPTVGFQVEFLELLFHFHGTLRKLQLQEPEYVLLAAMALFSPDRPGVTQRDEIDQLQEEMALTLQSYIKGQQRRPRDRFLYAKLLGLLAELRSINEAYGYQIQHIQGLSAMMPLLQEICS
Chain of Steroid hormone receptor ERR1 (Homo sapiens) (P11474 whole entry, looked up, the tested form may be a part): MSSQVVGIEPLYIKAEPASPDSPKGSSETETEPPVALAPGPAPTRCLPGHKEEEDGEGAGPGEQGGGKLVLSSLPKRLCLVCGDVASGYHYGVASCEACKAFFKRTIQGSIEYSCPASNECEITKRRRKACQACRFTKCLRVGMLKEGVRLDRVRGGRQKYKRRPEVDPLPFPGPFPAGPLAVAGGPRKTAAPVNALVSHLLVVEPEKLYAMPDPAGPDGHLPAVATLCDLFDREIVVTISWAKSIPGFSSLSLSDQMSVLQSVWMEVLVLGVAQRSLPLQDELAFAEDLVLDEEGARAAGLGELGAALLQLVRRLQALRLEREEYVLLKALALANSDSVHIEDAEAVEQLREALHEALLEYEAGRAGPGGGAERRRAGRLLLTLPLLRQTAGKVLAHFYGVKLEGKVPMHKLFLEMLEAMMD

Cc1cccc(N)n1
inactive: [1] | [2] | [3] | [4] | [5] | [6] | [7] | [8] | [9] | [10] | [11] | [12] | [13] | [14]

CCO[Si](C)(OCC)OCC
inactive: [1] | [2] | [3] | [4] | [5] | [6] | [8] | [9] | [10] | [11] | [12] | [15] | [13]

CC(=O)OCC(=O)[C@@]12N=C(C)O[C@@H]1C[C@H]1[C@@H]3CCC4=CC(=O)C=C[C@]4(C)[C@H]3[C@@H](O)C[C@@]12C
inactive: [1] | [3] | [4] | [6] | [7] | [8] | [9] | [10] | [11] | [15] | [13] | [14] | [16]
active: [2] 17.6 µM | [12] 25 µM

C/C=C\C/C=C/CCCCCCCCOC(C)=O
inactive: [3] | [4] | [5] | [6] | [7] | [10] | [11] | [17] | [18]
active: [1] 100 µM | [2] 26.2 µM | [8] 69.7 µM | [9] 74.8 µM | [12] 30.1 µM | [13] 100 µM

C=CC(=O)OCCOC(=O)C=C
active: [1] 14.9 µM | [2] 26.5 µM | [3] 27.3 µM | [5] 25.3 µM | [9] 26.7 µM | [12] 10.5 µM
inactive: [4] | [6] | [7] | [8] | [10] | [11] | [13]

C#CC1(O)CC[C@H]2[C@@H]3CCC4=CCCC[C@@H]4[C@H]3CC[C@@]21C (some centres undefined)
active: [2] 2.58 µM | [3] 41.7 µM | [6] 27.4 µM | [8] 16.7 µM | [9] 33.4 µM | [10] 16.8 µM | [11] 9.28 µM | [15] 0.00914 µM
inactive: [1] | [4] | [5] | [7] | [12] | [13] | [14] | [16] | [18]

C[Si](C)O[Si](C)(C)O[Si](C)(C)O[Si](C)C
active: [2] 17 µM | [15] 30.3 µM
inactive: [1] | [3] | [4] | [5] | [6] | [7] | [8] | [9] | [10] | [11] | [12] | [13] | [16]

N[C@H]1C(O)O[C@H](CO)[C@H](O)[C@@H]1O (some centres undefined)
inactive: [1] | [2] | [3] | [4] | [5] | [6] | [7] | [9] | [10] | [11] | [12] | [15] | [13] | [14] | [16] | [18]

CCCCCCCCCCCCCOP(=O)(O)O
active: [2] 7.54 µM
inactive: [1] | [3] | [4] | [6] | [7] | [8] | [9] | [10] | [12] | [19] | [15] | [13] | [14]

O=C1CCCCCCCCCCC(=O)OCCO1
inactive: [1] | [2] | [4] | [5] | [6] | [7] | [8] | [9] | [10] | [11] | [12] | [19] | [15] | [13] | [14] | [16]

C=C1C2CCC(C2)C1(C)C (centres undefined)
active: [2] 31.4 µM
inactive: [1] | [4] | [5] | [6] | [7] | [8] | [9] | [10] | [11] | [12] | [19] | [15] | [13] | [14] | [18]

c1cc(C(c2ccc(OCC3CO3)cc2)C(c2ccc(OCC3CO3)cc2)c2ccc(OCC3CO3)cc2)ccc1OCC1CO1 (centres undefined)
active: [1] 34.4 µM | [2] 7.01 µM | [8] 72.2 µM | [9] 36.8 µM | [10] 44.8 µM | [12] 17 µM | [13] 22.9 µM
inactive: [4] | [6] | [14]
